Shown are actives, neighbours in structure and some others; about 2.4% of the full set was active somewhere.
D2 ag-1 – Beta-Arrestin HTS for Positive Allosteric Modulators of the Human D2 Dopamine Receptor: Agonists; AID 624465, 2012; DiscoveRx PathHunter D2 beta-arrestin, luminescence, 90 min; 100% = 57 uM dopamine signal; 0.084% of 360,000 active; activation, % (concentration not given with the values); in the data active = activation above about 40%; inconclusive = between about 15% and that limit
Target sequence (P14416 whole entry, looked up): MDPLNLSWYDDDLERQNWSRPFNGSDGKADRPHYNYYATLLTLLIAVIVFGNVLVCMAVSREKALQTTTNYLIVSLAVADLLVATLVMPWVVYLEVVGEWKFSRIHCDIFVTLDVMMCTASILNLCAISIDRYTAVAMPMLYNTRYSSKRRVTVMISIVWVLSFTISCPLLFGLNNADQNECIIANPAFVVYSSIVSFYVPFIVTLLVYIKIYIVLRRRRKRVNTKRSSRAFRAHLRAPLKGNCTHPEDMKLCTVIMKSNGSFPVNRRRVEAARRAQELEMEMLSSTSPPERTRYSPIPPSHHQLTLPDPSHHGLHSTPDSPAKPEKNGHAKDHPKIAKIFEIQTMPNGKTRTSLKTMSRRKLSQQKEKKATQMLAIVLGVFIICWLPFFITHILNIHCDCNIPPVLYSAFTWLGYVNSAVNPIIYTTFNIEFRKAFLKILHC
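DiscoveRx PathHunter D2 beta-arrestin cells (2,100/well) attached overnight, then compound-stimulated 90 min at 37 C in HBSS/10 mM HEPES/0.1% Tween-20 buffer; beta-galactosidase complementation read by luminescence after 1 h at ambient temperature. Dopamine 57 uM final (EC100) as control.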
D2 PAM-1 – Beta-Arrestin HTS for Positive Allosteric Modulators of the Human D2 Dopamine Receptor: Potentiators; D(2) dopamine receptor (Homo sapiens), P14416; DiscoveRx D2 beta-arrestin cells, luminescence, 90 min; 100% = 57 uM dopamine signal; potentiation, % (test concentration not listed); 0.23% of 360,000 active; in the data active = potentiation above about 50%; inconclusive = mostly about 30% to 49%
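D2 cells co-treated with compound plus 50 nM dopamine (EC20) for 90 min at 37 deg C to detect potentiation. Beta-arrestin recruitment was read as enzyme-fragment luminescence after 1 h at ambient temperature. Full response was set by 57 uM dopamine.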
D2 antagonist – HTS Assay for Allosteric Antagonists of the Human D2 Dopamine Receptor: Primary Screen for Antagonists; D(2) dopamine receptor (Homo sapiens), P14416; AID 485344, 2010; inhibition, % at 10 µM; HEK293 TREx D2 cells, calcium flux, dopamine EC80; 2% of 340,000 active; in the data active = inhibition above about 30%; inactive = below that, where a call was filed; also: 0% is about no effect
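Tetracycline-induced HEK293 T-REx cells expressing D2 force-coupled to calcium signalling were dye-loaded, exposed to compound for 180 s, then challenged with an EC80 of dopamine; calcium flux was followed kinetically for a further 180 s.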
D2 ag-2 – HTS Assay for Allosteric Agonists of the Human D2 Dopamine Receptor: Primary Screen for Agonists. HEK293 T-REx D2 cells, calcium flux agonist mode. 0.53% of 340,000 active. AID 485358, 2010. activation, % at 2 µM;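 active = activation over 3 SD above normal in the single-dose calcium agonist read, cut at about 30% in these data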; also: 0% is about no effect
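Agonism scored from kinetic calcium signal (1 read/sec, 180 s) following compound pin transfer, after a 10 s baseline. Cells: HEK293 Trex line expressing inducible D2 receptor coupled to calcium, dye-loaded after overnight culture at 30 C.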
D2 PAM-2 – HTS Assay for Positive Allosteric Modulators of the Human D2 Dopamine Receptor: Primary Screen for Potentiators | HEK293 T-REx D2, calcium flux, EC20 dopamine potentiation | potentiation, % at 10 µM | 0.34% of 340,000 active | AID 485347, 2010;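 active = potentiation over 3 SD above the plate norm, cut at about 30% in these data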; also: 0% is about no effect
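Tetracycline-induced Hek293 Trex D2 cells, force-coupled to calcium, loaded with no-wash calcium dye. Compound added with 180 s kinetic read for agonism, then EC20 dopamine and a further 180 s read for potentiation.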
The depositor's hits bear a star; u = inconclusive; x = no result shown.

SMILES	D2 ag-1	D2 PAM-1	D2 antagonist	D2 ag-2	D2 PAM-2
CCCc1cc(N2CCN(c3cc(Cl)ccc3C)CC2)n2cnnc2n1	x	x	x	x	5
COCCn1c(-c2ccc(NC(C)=O)cc2)nc2c1c(=O)[nH]c(=O)n2CC(C)C	-2	-3	31*	0	0
Cc1cc(C)c2c(n1)nn1c(NCCCN3CCOCC3)cc(C)nc21	-3	-12	x	x	x
CCc1ccccc1OCCCCN1CCCCC1	2	-16	89*	0	-27
O=C(COC(=O)/C=C/c1ccc(Cl)cc1)Nc1ccccc1	-2	-7	-2	0	41*
CC(C)c1nnc(NC(=O)CS(=O)(=O)Cc2ccccc2)s1	5	4	55*	0	4
Cc1cc(NC(=S)NC(=O)c2ccccc2)ccc1-c1cc2ccccc2oc1=O	1	-1	63*	-1	-9
COc1ccc(F)cc1S(=O)(=O)NCCc1csc2nc(-c3cccc(C)c3)nn12	x	x	x	1	-7
CCn1cnc2sc(C(=O)N3CCN(Cc4ccc5c(c4)OCO5)CC3)c(C)c2c1=O	x	x	-5	33*	-14
COc1ccc(CCNC(=O)c2[nH]c(C)c(C(C)=O)c2C)cc1OC	0	-14	38*	-1	1
Cc1cc(NC(=O)CCS(=O)(=O)c2nc(-c3ccccc3)cc(C(F)(F)F)n2)no1	-7	-19	13	1	38*
COc1cccc(-c2nnc3sc(C4CCCCC4)nn23)c1	-2	-8	4	1	16
Cc1cccc(N(C)S(=O)(=O)c2cc(-c3cnc(C4CC4)o3)ccc2C)c1	x	x	x	x	7
C=CCN(C(=O)CNC(=O)c1ccco1)C(C(=O)NC1CCCCC1)c1ccccc1F (stereo unspecified)	-4	-7	-7	0	38*
CN(Cc1ccc2c(c1)OCCO2)C(=O)CN1C(=O)NC2(CCCCC2)C1=O	-6	-9	-7	0	4
N#CCc1c(C#N)c(N)nc(N2CCN(Cc3ccc4c(c3)OCO4)CC2)c1C#N	-1	-28	18	2	-35
Cc1csc(=O)n1CCC(=O)OC(C)C(=O)Nc1ccc(N2CCOCC2)cc1 (stereo unspecified)	7	-1	-4	-1	-5
CC1CN(c2ncnc3c2cnn3-c2ccc(Cl)cc2)CC(C)O1 (stereo unspecified)	0	0	31*	-1	22
N#Cc1sc2nc(C3CC3)cc(-c3ccccc3)c2c1N	-3	-17	1	-1	8
Cc1ccc(/C(N)=N/OC(=O)c2cc(-c3ccccc3)nc3ccccc23)cc1	-4	-3	-4	0	2
CCCn1c(N)c(C(=O)CSc2nnc(-c3c[nH]c4ccccc34)n2C2CC2)c(=O)[nH]c1=O	-2	-7	x	x	x
CCOc1cc(C(=O)Nc2ccc(S(=O)(=O)N3CCOCC3)cc2)cc(OCC)c1OCC	-4	-22	2	-1	-8
Cc1oc(-c2cccc(Cl)c2)nc1Cn1c(SCc2ccccc2F)nc2ccncc21	x	x	x	0	12
Cc1ccc(/C=C/C(=O)NCCCc2ccccc2)cc1	-5	-20	-12	-1	9
Cc1cc2cc(CCNS(=O)(=O)c3ccc(Br)cc3)c(=O)[nH]c2cc1C	x	x	x	-1	1
SMILES	D2 ag-1	D2 PAM-1	D2 antagonist	D2 ag-2	D2 PAM-2
N#Cc1nc(COc2ccccc2Cl)oc1NCc1cccnc1	1	4	40*	-1	4
O=c1c2ccccc2[nH]c(=S)n1CCN1CCN(Cc2ccccc2)CC1	-4	-22	52*	0	-29
C=CCN1CCN(C(=O)c2cc3c(s2)CCC(CC)C3)CC1 (stereo unspecified)	-6	-41	46*	-1	-17
COc1ccccc1N1CCN(C2CCCN(Cc3c(F)cccc3F)C2)CC1 (stereo unspecified)	-4	-2	53*	0	-21
CC(=O)Nc1cccc(C(=O)/C=C/c2ccc(/C=C/C(=O)c3cccc(NC(C)=O)c3)cc2)c1	x	x	0	1	-4
Nc1ccc(S(=O)(=O)c2cc(O)c3ccccc3c2O)cc1	u	51*	x	x	x
CCOC(=O)C1=C(C)N(CCCCCC(=O)O)C(=O)NC1c1ccc([N+](=O)[O-])cc1 (stereo unspecified)	-5	-10	8	31*	-18
COc1ccccc1NC(=O)CCS(=O)(=O)c1cc2c3c(c1)CCN3C(=O)CC2	x	x	x	0	9
Cc1ccccc1C(=O)n1nc(-c2ccco2)nc1NCc1ccc(Cl)cc1	x	x	x	0	3
COc1ccc(OC)c(C2CC(=O)Nc3c2c(=O)n(C)c2ncnn32)c1 (stereo unspecified)	x	x	x	0	30
CCOc1ccc(S(=O)(=O)Nc2cccc(C(=O)N3CCN(c4ccccc4O)CC3)c2)cc1	5	2	-7	5	6
Cc1ccc(C(=O)NCCSC(C)(C)C)cc1	-2	-6	3	0	-4
Cc1cc(=O)oc2c3c(cc(OCC(=O)NC(Cc4ccc(Cl)cc4)C(=O)O)c12)OC(C)(C)CC3 (stereo unspecified)	4	-6	36*	-1	-2
COC(=O)c1sccc1NC(=O)Nc1ccc(C)c(C)c1	-6	0	-3	0	-4
CCN(CC)CCCNC(=O)c1nn(-c2ccc(OC)c(Cl)c2)c(=O)c2c1c1ccccc1n2C	x	x	x	0	x
Cc1cccc(CSc2cn(CC(=O)N3CCOCC3)c3ccccc23)c1	-1	-7	35*	0	0
CN1C(=O)C2(C(C#N)=C(N)N(c3cc(Cl)cc(Cl)c3)C3=C2C(=O)CC(C)(C)C3)c2ccccc21 (stereo unspecified)	1	15	33*	1	-2
CCN1CCOC(=O)C1CC(=O)Nc1cc(C)cc(C)c1 (stereo unspecified)	x	x	x	0	-3
Cc1ccc(CN2CCN(Cc3cccc4c3OCO4)CC2CCO)cc1 (stereo unspecified)	-1	-13	88*	0	-19
O=S(=O)(c1ccc2nc(-c3ccco3)c(-c3ccco3)nc2c1)N1CCOCC1	4	56*	-2	-2	17
Cc1c(NS(=O)(=O)c2cccc(C(=O)N3CCCC3)c2)c(=O)n(-c2ccccc2)n1C	2	-21	x	x	x
COc1ccc(CCNC(=O)CSCc2nc(-c3ccc(OC)c(OC)c3)oc2C)cc1OC	x	x	x	-2	-6
N/C(=N\OC(=O)c1ccc(Cl)c(Cl)c1)c1cccnc1	u	117*	-4	0	-9
